# Laboratory results from PubChem BioAssay (NCI).
# The panel holds about 83,000 compounds, 20% with a hit somewhere; the sample as a whole holds those more often.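 Single-dose data. Exposure time 48 hours. Values below 10 considered active.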 Values without a mark were called inactive. Activity calls are given as the source filed them.
# Tests used:
# Assay in all cases: NCI-60 one-dose screen, 48 h (100 = growth as untreated, 0 = no growth, -100 = all killed)
# Settings in all cases: 10 µM unless noted
# NCI-H23 lung = system: NCI-H23 lung
# NCI-H226 lung = system: NCI-H226 lung
# NCI-H322M lung = system: NCI-H322M lung
# HOP-62 NSCLC = system: HOP-62 NSCLC
# NCI-H460 lung = system: NCI-H460 lung
# HOP-92 NSCLC = system: HOP-92 NSCLC
# NCI-H522 lung = system: NCI-H522 lung
# A549/ATCC NSCLC = system: A549/ATCC NSCLC
# 786-0 renal = system: 786-0 renal
# COLO 205 colon = system: COLO 205 colon
SMILES,growth (NCI-H23 lung),growth (NCI-H226 lung),growth (NCI-H322M lung),growth (HOP-62 NSCLC),growth (NCI-H460 lung),growth (HOP-92 NSCLC),growth (NCI-H522 lung),growth (A549/ATCC NSCLC),growth (786-0 renal),growth (COLO 205 colon)
O=C(Nc1ccc(Cl)cc1)Nc1ccc(Cl)c(C(F)(F)F)c1,-15.5% (active),2.69% (active),17.1%,11.3%,0.218% (active),-14.8% (active),3.9% (active),13.3%,15.1%,-73.8% (active)
COc1cc(N2C(=O)c3nccnc3C2=O)cc(OC)c1OC,99.6%,114%,99.7%,95.9%,111%,89.9%,95.2%,105%,97.1%,111%
CCOC(=O)/C=C/c1cc2cc(-c3csc4ccccc34)ccc2[nH]1,60.6%,103%,115%,76.7%,83.8%,99.7%,40%,55.5%,82.4%,93.4%
O=C(COc1ccc(/C=C2\Oc3ccccc3C2=O)cc1)Nc1nc2ccccc2s1,48.5%,98.4%,118%,73.8%,111%,-90.4% (active),-79.9% (active),68.3%,49%,91.5%
c1ccc(Nc2nc(-c3ccccn3)cs2)nc1,19.1%,-9.64% (active),27.1%,16.4%,-9.3% (active),63.6%,26.3%,11.2%,-2.41% (active),11.5%
Cc1cccc(-c2nc(N(C)c3ccc4ncsc4c3)c3ccccc3n2)n1,78.2%,84%,100%,69.7%,70.7%,91.8%,30.4%,48.5%,94%,57.3%
N/C(=N\c1nc2ccccc2s1)NC(=O)Nc1cccc(Cl)c1,59.4%,55.3%,53.3%,36.8%,15.1%,51.6%,17.1%,40.4%,34.8%,26.2%
CCSC1=NC2C(N(CC)C(=O)N2CC)N1/N=C/C=C/c1ccccc1[N+](=O)[O-] (stereo not given),21.9%,47.1%,31.2%,33.7%,1.33% (active),19.8%,-1.31% (active),19%,19%,3.83% (active)
CCc1c2c(nc3ccc(OC(=O)OCc4ccc(B5OC(C)(C)C(C)(C)O5)cc4)cc13)-c1cc3c(c(=O)n1C2)COC(=O)[C@]3(O)CC,-30.6% (active),-59.9% (active),1.92% (active),-10.7% (active),-6.28% (active),9.38% (active),-28.3% (active),3.37% (active),11.7%,7.72% (active)
CCOP(=O)(OCC)C1CP(=O)(c2ccccc2)CC(C)=C1Cl (stereo not given),91.7%,99.3%,97.7%,97.1%,113%,93.1%,65.3%,87.5%,87.8%,109%
O=C(N/N=C/C=C/c1ccc([N+](=O)[O-])o1)c1cc2ccccc2cc1O,-54.6% (active),-72.3% (active),-6.76% (active),-33.9% (active),-14.3% (active),-47.5% (active),-62.9% (active),4.04% (active),-18.4% (active),-100% (active)
CC1=NOC(=O)/C1=C\c1ccc(O)cc1,102%,108%,95.2%,99.5%,109%,101%,97.5%,97.4%,101%,109%
CC(C)(C)CC(C)(C)Nc1c(-c2ccncc2)nc2cnccn12,99.2%,90.3%,103%,104%,105%,87.1%,87.1%,96.4%,96.6%,101%
C[C@H]1[C@H]2[C@H]3CC[C@@H]4[C@@]5(C)C/C(=C/c6ccco6)C(=O)C(C)(C)[C@@H]5CC[C@@]4(C)[C@]3(C)CC[C@]23CO[C@]1(C)[C@@H](C(=O)/C=C\c1ccco1)C3,99.6%,99.6%,98.4%,106%,107%,87.1%,85.7%,88.3%,104%,-6.84% (active)
O=c1ssc(Cl)c1-c1ccccc1,99.5%,99.1%,105%,98.1%,99%,72.5%,112%,106%,107%,85.1%
Nc1ccc2c(c1)c(N)nn2C(=O)Nc1ccc(Cc2ccccc2)cc1,82.1%,72.5%,81.2%,82.7%,44.5%,98.2%,88.3%,52.3%,84.3%,107%
Cc1ccc(N(C(=O)CCc2c[nH]c3ccccc23)[C@H](C(=O)Nc2ccc(Cl)cc2)c2cccc([N+](=O)[O-])c2)cc1,92.8%,74.9%,79.1%,68%,98.2%,75.9%,64.2%,73.8%,90.5%,95%
O=C(NCCNc1cc(-c2cn(-c3ccccc3)nc2-c2cccc(O)c2)ccn1)Nc1ccccc1,69.4%,70.6%,95.3%,63.7%,86.2%,54.5%,70.8%,52.5%,71.4%,81.2%
CC(CCc1ccc(Cl)c(Cl)c1)NCc1ccc(C(C)(C)C)cc1 (stereo not given),91.9%,83.9%,97.8%,85.9%,90.6%,59.5%,82.7%,60.8%,70.8%,-38.2% (active)
COc1cc(/C=C/C(=O)c2cccc(-n3cc(-c4ccccc4)[nH]c3=O)c2)ccc1O,84.5%,105%,85.4%,129%,89.2%,45.3%,26.2%,66.7%,74%,100%
COc1cc(C2CC(=O)Nc3c2c(C)nn3-c2nc3ccccc3[nH]2)c(OC)c(OC)c1OC (stereo not given),82.6%,89.7%,95.2%,44.3%,39%,75.7%,33.3%,43.2%,27.6%,41.2%
N/C(=N/N=C/c1ccccc1)N/N=C\c1ccccc1,66.6%,81%,85.2%,76.5%,39.8%,57.1%,56.8%,59%,56.2%,67.7%

SMILES,growth (NCI-H23 lung),growth (NCI-H226 lung),growth (NCI-H322M lung),growth (HOP-62 NSCLC),growth (NCI-H460 lung),growth (HOP-92 NSCLC),growth (NCI-H522 lung),growth (A549/ATCC NSCLC),growth (786-0 renal),growth (COLO 205 colon)
CCCCCCCCCOc1c(OC)cc(C2CC(=O)Nc3c2c(C)nn3-c2nc3ccccc3[nH]2)cc1OC (stereo not given),-50% (active),-61.6% (active),-58.1% (active),-32.9% (active),-23.4% (active),-23.4% (active),-65.2% (active),-56% (active),-70.7% (active),3.77% (active)
Cc1cc(N2CCCC2)nc(NCc2cc(Nc3ccnc4cc(Cl)ccc34)ccc2F)n1,-27.8% (active),24.8%,-27.6% (active),-69.2% (active),-71.5% (active),-14% (active),-50.3% (active),-13.1% (active),-92.7% (active),-82.2% (active)
Nc1nc(N)c2c(n1)NC(c1ccccc1)C1CCc3ccccc3C1=N2 (stereo not given),39.3%,53.3%,64.4%,70.2%,18.5%,72.2%,89.9%,63.4%,55.1%,27.6%
Cc1nc2c(c(N3CCCc4ccccc43)n1)CCC2,25.5%,10.9%,54.5%,4.68% (active),3.12% (active),0.664% (active),-18.6% (active),2.98% (active),10.1%,-59.5% (active)
Cc1c(C)c2c(c(C)c1OCC(=O)O)CC[C@@](C)(CCC[C@@H](C)CCC[C@@H](C)CCCC(C)C)O2,-30.8% [50 µM] (active),2.79% [50 µM] (active),43.3% [50 µM],2.69% [50 µM] (active),3.28% [50 µM] (active),-56.6% [50 µM] (active),-4.29% [50 µM] (active),-3.06% [50 µM] (active),-46.4% [50 µM] (active),-10.6% [50 µM] (active)
COc1ccc(-c2nc3c(c(=O)n2C(C)=O)C(c2ccc(Cl)cc2)c2sc4c(Cl)cccc4c2O3)cc1 (stereo not given),3.67% (active),15.8%,-5.66% (active),-5.72% (active),-10.8% (active),-15.7% (active),-45.6% (active),-55% (active),-50.1% (active),-62.3% (active)
O=C(O)CN1C(=O)CCC1=O,104%,101%,123%,97.1%,115%,97.2%,103%,98.4%,105%,118%
O=S(=O)(O)c1ccc(N/N=C/c2ccccc2Cl)cc1,108%,111%,108%,123%,109%,116%,96.9%,99.5%,95.6%,112%
COc1ccc2c(c1)O/C(=C\c1cccc(OCC(=O)Nc3nc4ccccc4s3)c1)C2=O,-1.91% (active),83.7%,106%,115%,110%,-24.5% (active),-60.1% (active),95.8%,92.2%,104%
N#Cc1c(N)nn(C(=O)c2ccc(NC(=O)c3ccccn3)cc2)c1-c1ccc(Cl)cc1,20%,20.1%,22.2%,-18.4% (active),15.9%,7.04% (active),36.3%,35.4%,9.76% (active),1.15% (active)
O=C(c1ccc(Nc2nccc(NCCCCNc3ccnc4cc(Cl)ccc34)n2)cc1)N1CCCCC1,45.3%,91.3%,51.3%,69.7%,12.9%,59.2%,33.2%,25.8%,0.767% (active),-58.6% (active)
COC(=O)[C@]12CC[C@@H](C)[C@H](C)[C@@H]1C1=CC[C@@H]3[C@@]4(C)C(C=O)=C[C@@](C)(COC(=O)/C=C/c5ccccc5)[C@@H]4[C@H](O)C[C@@]3(C)[C@]1(C)CC2,10.4%,10.1%,42%,-5.38% (active),-19.1% (active),-5.49% (active),-16.3% (active),3.82% (active),-5.1% (active),-37% (active)
COc1cc(/C=C/C(=O)c2c(C)nc3ccccc3c2/C=C/c2ccc(C)cc2)cc(OC)c1OC,24.4%,28.9%,57.5%,28.7%,-22.1% (active),69.7%,24.1%,73.1%,28.4%,46.2%
Cn1c2c(c3ccc(Cl)c(Cl)c31)C(C#N)C1(CCNCC1)NC2=O (stereo not given),72.6%,44.1%,55.3%,23.8%,18.3%,21.9%,47.3%,31.2%,54.5%,-76.6% (active)
O=C(N/N=C/c1ccncc1)c1ccc(C(F)(F)F)nc1Nc1cccc(C(F)(F)F)c1,21.4%,23.7%,8.36% (active),13.3%,14.3%,3.81% (active),-9.51% (active),16.1%,-27.9% (active),-3.93% (active)
O=c1c2cc(F)ccc2sc2c(Nc3cccnc3)nc3ccccc3c12,78.8%,90.5%,88.8%,96.1%,68.5%,75.1%,94.3%,73.7%,86.9%,85%
C[n+]1cc2c3c(ccc2c2ccc4cc5c(cc4c21)OCO5)OCO3,-67% (active),-87.7% (active),-93.8% (active),-83.8% (active),-54.7% (active),-80.6% (active),-74.2% (active),-86.2% (active),-87.5% (active),-84.5% (active)
NS(=O)(=O)c1cnccc1Sc1ccncc1S(N)(=O)=O,96.5%,95.2%,124%,91.7%,108%,92.1%,115%,109%,100%,98.8%
Cc1ccc2nc(NC(=O)CSc3nc(Nc4ccc([N+](=O)[O-])cc4)c(C#N)c(-c4ccccc4)n3)sc2c1,99.6%,98.7%,92.6%,95.6%,98.7%,90.9%,87.3%,93.8%,101%,108%
COc1ccc(CNC(=O)C(O)C(Cc2ccccc2)NC(=O)c2[nH]c3ccccc3c(=O)c2C)cc1OC (stereo not given),102%,98.1%,104%,102%,103%,110%,93%,103%,101%,123%
Cc1ccc(S(=O)(=O)NCC[C@@H]2C[C@H]2c2cc3ccccc3s2)cc1,93.2%,87.8%,101%,108%,104%,101%,85.3%,98.5%,100%,120%
